Source: the supplement of paper PMC4380459

The compounds below were run on tubulin (bovine brain) (assay: tubulin polymerization end-point dOD, fold change relative to DMSO vehicle; higher = more polymerization (stabilization)). Details: 50 µM; 60 min; 37 °C.
Procedure: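 In-vitro tubulin polymerization assay (Cytoskeleton HTS kit) with 4 mg/ml bovine brain tubulin in G-PEM buffer and compound at 50 uM (0.5% DMSO). Turbidity was read at 340 nm every minute for 1 h at 37 C. The end-point change in OD (dOD) was converted to % fold change relative to the DMSO vehicle (0%), and runs were scaled using DMSO and Taxol controls. The paper calls >20% an effect, 20-40% weak and >40% strong; positive values mean stabilization, negative values destabilization. Scale: negative = destabilization.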
`C=CCc1ccccc1OCC(=O)N/N=C\c1ccc(Cl)cc1` was tested, and the “tubulin polymerization end-point dOD” value was -25.9%. With `COc1ccc2cc(CN(Cc3ccco3)C(=O)Nc3ccccc3OC)c(=O)[nH]c2c1` the “tubulin polymerization end-point dOD” value was 43.9%. With `Cc1cnc(C(=O)Nc2ncc(Cc3ccc(C)c(Cl)c3)s2)cn1` the “tubulin polymerization end-point dOD” value was -19.2%. `Cc1cccc2cc(C#N)c(SCC(=O)c3ccc(F)cc3)nc12` was tested, and the “tubulin polymerization end-point dOD” value was -11.1%. With `Cc1ccccc1NC(=O)CSc1nc2cc3c(cc2cc1C)CCC3` the “tubulin polymerization end-point dOD” value was 69.3%. For `CCc1cc2cc(OC)ccc2nc1SCC(=O)Nc1ccccc1C`, the “tubulin polymerization end-point dOD” value was 104%. With `CCCC(NC(=O)c1cnc(SC)nc1)c1ccc2c(c1)OCCO2` (stereo not given) the “tubulin polymerization end-point dOD” value was 2.16%. For `CCc1ccc2nc(SCC(=O)Nc3ccccc3C)c(C)cc2c1`, the “tubulin polymerization end-point dOD” value was -20.5%. For `Cc1ccc(NC(=O)CSc2nc3cc4c(cc3cc2C#N)OCCO4)c(C)c1`, the “tubulin polymerization end-point dOD” value was -24.1%. For `COc1cc(C(=O)Nc2ccc3c(c2)Nc2ccccc2CC3)cc(OC)c1OC`, the “tubulin polymerization end-point dOD” value was -20.1%. In the case of `COc1ccc(Cc2cnc(NC(=O)c3sc4ccccc4c3Cl)s2)cc1`, the “tubulin polymerization end-point dOD” value is reported as 169%. For `COc1cc(C(=O)Nc2ccc3c(c2)CCN3C(C)=O)cc2c1OCCO2`, the “tubulin polymerization end-point dOD” value was -17%. For `CC1Cc2ccccc2N1C(=O)CSc1nnc(-c2cc3ccccc3cc2O)n1C` (stereo not given), the “tubulin polymerization end-point dOD” value was -10.6%. For `Oc1ccccc1-c1nc2cnccn2c1NCc1ccc2c(c1)OCO2`, the “tubulin polymerization end-point dOD” value was -6.54%. `Cc1cc2cc3c(cc2nc1SCC(=O)Nc1ccccc1C(F)(F)F)OCO3` was tested, and the “tubulin polymerization end-point dOD” value was -12.8%. `Cc1ccc2cc(C#N)c(SCC(=O)c3ccc(F)cc3)nc2c1C` was tested, and the “tubulin polymerization end-point dOD” value was 20%. In the case of `Cc1csc(NC(=O)CSc2nnc(-c3cccnc3)n2-c2ccccc2C)n1`, the “tubulin polymerization end-point dOD” value is reported as -45.1%. With `O=c1[nH]c(CSc2ccccc2)nc2sc3c(c12)CCC3` the “tubulin polymerization end-point dOD” value was -9.09%. With `CC(=O)c1c(C)oc2c1cc(NS(=O)(=O)c1ccc(C)cc1)c1ccccc12` the “tubulin polymerization end-point dOD” value was -58.9%. For `COc1ccc2nc(SCC(=O)Nc3ccccc3OC)c(C#N)cc2c1`, the “tubulin polymerization end-point dOD” value was -9.01%. In the case of `Nc1c(C(=O)c2ccccc2)sc2nc3c(cc12)CCCC3`, the “tubulin polymerization end-point dOD” value is reported as 59.7%. `Cc1cccc(N2CCN(C(=O)c3cc(Cl)ccc3Cl)CC2)c1` was tested, and the “tubulin polymerization end-point dOD” value was -45.7%. `O=C(N/N=C/c1ccc2c3c(cccc13)CC2)C1COc2ccccc2O1` (stereo not given) was tested, and the “tubulin polymerization end-point dOD” value was 28.5%. For `Cc1ccc2[nH]c(=O)c(CN(CC3COCCO3)C(=O)Nc3ccccc3Cl)cc2c1` (stereo not given), the “tubulin polymerization end-point dOD” value was 23.1%. For `Cc1ccc(C2=NN(C(=O)c3ccncc3)C(c3ccccc3F)C2)cc1` (stereo not given), the “tubulin polymerization end-point dOD” value was -4.53%. For `CC(=O)Nc1ccc(Nc2nc(-c3c(C)nc4ccccn34)cs2)cc1`, the “tubulin polymerization end-point dOD” value was 30.8%. `Cc1cc2nc(-c3ccc(SCC#N)nc3)[nH]c2cc1C` was tested, and the “tubulin polymerization end-point dOD” value was 51.8%. `Cc1ccc(NC(=S)N(Cc2cc3ccc(C)cc3[nH]c2=O)CC2CCCO2)cc1` (stereo not given) was tested, and the “tubulin polymerization end-point dOD” value was 97.9%. In the case of `Cc1ccc(/C=N\NC(=O)c2cccc(Cl)c2)cc1`, the “tubulin polymerization end-point dOD” value is reported as 3.13%. With `COC(=O)Nc1nc2cc(Sc3ccccc3)ccc2[nH]1` [Fenbendazole] the “tubulin polymerization end-point dOD” value was -27.1%. In the case of `Cc1ccc(/C=N/NC(=O)C2COc3ccccc3O2)s1` (stereo not given), the “tubulin polymerization end-point dOD” value is reported as 5.76%. With `CCS(=O)(=O)N1CCc2cc(C(=O)Cn3cnc4sc(C)c(-c5ccccc5)c4c3=O)ccc21` the “tubulin polymerization end-point dOD” value was 38.3%. In the case of `O=C(Nc1ncc(Cc2ccccc2)s1)c1sc2ccccc2c1Cl`, the “tubulin polymerization end-point dOD” value is reported as -14.2%. In the case of `CCc1nc(SCC(=O)Nc2ccc(N(CC)CC)c(C)c2)c2ccccc2n1`, the “tubulin polymerization end-point dOD” value is reported as -34%. With `Cc1cccc(/C=N/N=C2\NC(=O)C(Cc3cccc(C)c3)S2)c1` (stereo not given) the “tubulin polymerization end-point dOD” value was 9.8%. In the case of `CCc1ccc2nc(SCC(=O)Nc3ccccc3OC)c(C#N)cc2c1`, the “tubulin polymerization end-point dOD” value is reported as -25%. For `COc1ccccc1NC(=O)CSc1nnc(-c2cc(OC)c(OC)c(OC)c2)n1C`, the “tubulin polymerization end-point dOD” value was -33.1%. With `O=c1[nH]c(/C=C/c2ccccc2)nc2sc3c(c12)CCCC3` the “tubulin polymerization end-point dOD” value was -32.9%. In the case of `CCc1cc2cc3c(cc2nc1SCC(=O)Nc1ccccc1Cl)OCCO3`, the “tubulin polymerization end-point dOD” value is reported as 11.4%. With `COc1ccccc1NC(=S)N(Cc1ccccc1)Cc1cc2ccc(C)cc2[nH]c1=O` the “tubulin polymerization end-point dOD” value was 272%.
